About 6,500 targets were measured; listed, in parts, are those with a hit and a random draw of the rest. About 2% of all pairs of compound and target were hits.
Compound: COC(=O)C#Cc1ccccc1 [methyl 3-phenylpropiolate]
Test: log2 ratio of iodoacetamide-alkyne labeling of the cysteine site, DMSO over compound (competition); higher = stronger covalent engagement of the cysteine by the compound, active = 1 or more
Details: 500 µM; treatment time 1 h; system: HEK293T cell lysate
Outline: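 Electrophile (500 µM) or vehicle was added to HEK293T lysate (2 mg/mL) for 1 h at ambient temperature before iodoacetamide alkyne labelling (1 h) and click coupling to sCIP-TMT reagents. After pooling, overnight trypsin digestion at 37 °C, streptavidin enrichment and acid elution, peptides were measured by Orbitrap Eclipse LC-MS/MS with FAIMS and quantified in FragPipe. Each cysteine's log2 competition ratio compares mean control-channel with mean compound-channel reporter intensity, control over compound. Data came from duplicate channels across three replicates, excluding cysteines quantified in only one replicate.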

Chain of UniProt Q92620 (Q92620 whole entry, looked up): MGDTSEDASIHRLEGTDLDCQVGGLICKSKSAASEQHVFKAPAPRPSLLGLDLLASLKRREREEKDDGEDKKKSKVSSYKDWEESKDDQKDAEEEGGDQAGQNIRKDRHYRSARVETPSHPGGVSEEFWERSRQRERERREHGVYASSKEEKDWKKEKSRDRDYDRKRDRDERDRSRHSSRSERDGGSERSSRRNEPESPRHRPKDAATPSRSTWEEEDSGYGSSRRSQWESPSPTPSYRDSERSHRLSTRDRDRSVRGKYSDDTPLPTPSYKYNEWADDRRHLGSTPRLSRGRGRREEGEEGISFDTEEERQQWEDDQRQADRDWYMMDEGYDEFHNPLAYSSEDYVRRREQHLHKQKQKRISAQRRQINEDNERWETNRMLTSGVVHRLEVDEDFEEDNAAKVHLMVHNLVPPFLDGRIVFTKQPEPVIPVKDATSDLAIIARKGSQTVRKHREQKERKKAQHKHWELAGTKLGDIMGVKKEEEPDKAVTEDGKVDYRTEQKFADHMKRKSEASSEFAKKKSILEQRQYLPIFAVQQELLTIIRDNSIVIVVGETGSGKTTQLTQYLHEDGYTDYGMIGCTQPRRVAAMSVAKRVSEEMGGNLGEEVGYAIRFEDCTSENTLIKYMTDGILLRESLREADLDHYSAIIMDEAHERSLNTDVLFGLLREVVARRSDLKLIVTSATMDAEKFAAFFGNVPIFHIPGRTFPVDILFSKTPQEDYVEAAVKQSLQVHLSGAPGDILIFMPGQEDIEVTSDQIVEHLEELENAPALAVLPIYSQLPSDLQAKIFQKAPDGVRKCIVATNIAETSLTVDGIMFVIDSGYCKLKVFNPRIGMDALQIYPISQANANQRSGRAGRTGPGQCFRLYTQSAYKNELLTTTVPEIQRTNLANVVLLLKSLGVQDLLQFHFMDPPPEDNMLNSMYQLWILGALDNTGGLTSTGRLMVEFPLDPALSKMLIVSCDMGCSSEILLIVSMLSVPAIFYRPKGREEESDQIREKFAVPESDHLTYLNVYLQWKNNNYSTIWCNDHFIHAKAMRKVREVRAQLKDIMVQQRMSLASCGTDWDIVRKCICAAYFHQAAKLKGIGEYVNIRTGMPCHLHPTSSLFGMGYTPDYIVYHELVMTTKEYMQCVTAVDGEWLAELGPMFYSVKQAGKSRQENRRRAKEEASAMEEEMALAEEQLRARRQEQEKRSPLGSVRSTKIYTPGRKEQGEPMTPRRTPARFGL
Chain of UniProt Q5VVQ6 (Q5VVQ6 whole entry): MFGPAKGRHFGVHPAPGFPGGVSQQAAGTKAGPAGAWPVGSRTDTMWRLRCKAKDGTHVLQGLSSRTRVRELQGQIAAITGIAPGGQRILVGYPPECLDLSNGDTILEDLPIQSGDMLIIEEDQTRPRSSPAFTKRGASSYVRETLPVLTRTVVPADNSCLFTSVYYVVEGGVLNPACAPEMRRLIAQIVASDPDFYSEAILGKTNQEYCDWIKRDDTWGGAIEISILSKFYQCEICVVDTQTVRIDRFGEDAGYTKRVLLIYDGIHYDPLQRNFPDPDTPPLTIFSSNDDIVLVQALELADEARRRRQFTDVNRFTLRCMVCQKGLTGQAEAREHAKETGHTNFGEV
Chain of UniProt Q8TEX9 (Q8TEX9 whole entry, looked up): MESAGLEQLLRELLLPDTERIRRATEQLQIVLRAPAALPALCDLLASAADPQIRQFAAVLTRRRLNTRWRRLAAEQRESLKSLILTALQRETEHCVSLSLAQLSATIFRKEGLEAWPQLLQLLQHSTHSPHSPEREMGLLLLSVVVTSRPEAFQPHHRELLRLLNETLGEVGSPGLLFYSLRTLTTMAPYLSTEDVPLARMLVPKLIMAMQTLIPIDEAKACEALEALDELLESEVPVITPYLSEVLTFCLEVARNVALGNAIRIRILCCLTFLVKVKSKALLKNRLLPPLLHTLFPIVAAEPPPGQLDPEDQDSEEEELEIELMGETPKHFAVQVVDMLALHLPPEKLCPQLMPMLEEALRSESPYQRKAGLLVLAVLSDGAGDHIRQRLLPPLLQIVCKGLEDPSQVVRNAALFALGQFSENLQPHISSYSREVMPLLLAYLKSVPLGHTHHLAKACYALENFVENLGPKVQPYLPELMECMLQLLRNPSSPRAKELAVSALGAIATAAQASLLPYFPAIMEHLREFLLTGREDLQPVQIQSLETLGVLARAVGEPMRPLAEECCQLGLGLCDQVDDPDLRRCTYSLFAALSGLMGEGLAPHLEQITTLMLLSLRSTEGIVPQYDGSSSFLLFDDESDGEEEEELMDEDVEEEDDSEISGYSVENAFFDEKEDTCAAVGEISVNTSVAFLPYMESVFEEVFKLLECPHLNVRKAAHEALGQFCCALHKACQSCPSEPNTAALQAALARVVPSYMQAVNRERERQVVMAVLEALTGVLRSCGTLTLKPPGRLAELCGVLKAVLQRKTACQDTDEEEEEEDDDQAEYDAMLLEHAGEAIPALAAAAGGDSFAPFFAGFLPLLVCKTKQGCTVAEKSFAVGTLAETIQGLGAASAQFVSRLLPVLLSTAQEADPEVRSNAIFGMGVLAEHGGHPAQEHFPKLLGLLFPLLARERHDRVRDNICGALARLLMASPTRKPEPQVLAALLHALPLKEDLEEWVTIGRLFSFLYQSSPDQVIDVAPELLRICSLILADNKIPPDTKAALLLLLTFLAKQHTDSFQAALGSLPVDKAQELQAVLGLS
Chain of UniProt Q5T5X7 (Q5T5X7 whole entry): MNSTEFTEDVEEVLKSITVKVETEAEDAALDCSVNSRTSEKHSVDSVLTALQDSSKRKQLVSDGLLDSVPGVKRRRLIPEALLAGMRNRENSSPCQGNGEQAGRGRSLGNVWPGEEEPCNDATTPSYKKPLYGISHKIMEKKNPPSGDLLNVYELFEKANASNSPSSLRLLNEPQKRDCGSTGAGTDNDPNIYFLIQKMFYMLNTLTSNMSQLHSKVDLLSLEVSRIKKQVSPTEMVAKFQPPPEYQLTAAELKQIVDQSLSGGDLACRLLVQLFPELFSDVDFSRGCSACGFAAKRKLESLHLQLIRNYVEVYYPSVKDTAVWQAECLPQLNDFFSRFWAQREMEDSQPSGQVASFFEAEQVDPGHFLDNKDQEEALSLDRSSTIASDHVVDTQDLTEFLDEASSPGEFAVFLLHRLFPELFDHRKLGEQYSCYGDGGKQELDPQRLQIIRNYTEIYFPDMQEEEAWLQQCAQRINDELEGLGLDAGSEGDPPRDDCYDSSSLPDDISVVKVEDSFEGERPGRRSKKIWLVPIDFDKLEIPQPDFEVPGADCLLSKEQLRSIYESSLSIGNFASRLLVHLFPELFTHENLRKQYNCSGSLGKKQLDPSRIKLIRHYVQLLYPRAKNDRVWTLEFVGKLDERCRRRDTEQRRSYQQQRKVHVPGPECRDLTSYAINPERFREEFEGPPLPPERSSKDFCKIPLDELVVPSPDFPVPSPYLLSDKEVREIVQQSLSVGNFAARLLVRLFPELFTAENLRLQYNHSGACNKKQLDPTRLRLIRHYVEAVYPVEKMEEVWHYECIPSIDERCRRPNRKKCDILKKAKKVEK
Chain of UniProt Q8NEC7 (Q8NEC7 whole entry): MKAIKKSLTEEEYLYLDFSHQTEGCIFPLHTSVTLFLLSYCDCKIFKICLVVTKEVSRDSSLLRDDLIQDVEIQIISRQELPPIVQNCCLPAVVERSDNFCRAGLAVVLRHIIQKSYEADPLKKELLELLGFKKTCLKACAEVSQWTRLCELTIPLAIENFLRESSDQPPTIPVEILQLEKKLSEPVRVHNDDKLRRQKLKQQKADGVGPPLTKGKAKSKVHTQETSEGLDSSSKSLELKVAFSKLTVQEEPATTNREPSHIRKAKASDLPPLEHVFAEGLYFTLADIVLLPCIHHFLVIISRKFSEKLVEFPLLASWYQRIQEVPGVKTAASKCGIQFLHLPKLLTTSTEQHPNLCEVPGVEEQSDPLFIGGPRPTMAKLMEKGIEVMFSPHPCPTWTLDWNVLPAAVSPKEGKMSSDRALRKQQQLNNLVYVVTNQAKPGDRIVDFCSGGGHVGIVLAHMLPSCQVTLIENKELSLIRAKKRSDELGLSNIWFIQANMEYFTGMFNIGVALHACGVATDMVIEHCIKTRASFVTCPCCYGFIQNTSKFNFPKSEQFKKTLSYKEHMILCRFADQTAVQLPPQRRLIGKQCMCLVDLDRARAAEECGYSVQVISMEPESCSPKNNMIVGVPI
Chain of UniProt Q8IWS0 (Q8IWS0 whole entry, looked up): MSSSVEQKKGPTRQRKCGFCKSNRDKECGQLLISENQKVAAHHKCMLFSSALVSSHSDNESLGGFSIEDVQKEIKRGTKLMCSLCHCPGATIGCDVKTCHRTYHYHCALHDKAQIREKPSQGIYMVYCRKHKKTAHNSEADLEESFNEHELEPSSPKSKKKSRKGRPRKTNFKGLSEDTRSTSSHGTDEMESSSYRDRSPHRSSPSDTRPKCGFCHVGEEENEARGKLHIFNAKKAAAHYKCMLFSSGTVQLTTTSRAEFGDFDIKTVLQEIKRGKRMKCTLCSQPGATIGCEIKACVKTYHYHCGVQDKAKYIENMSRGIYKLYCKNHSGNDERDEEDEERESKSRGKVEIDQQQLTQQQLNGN
Chain of UniProt Q969E8 (Q969E8 whole entry): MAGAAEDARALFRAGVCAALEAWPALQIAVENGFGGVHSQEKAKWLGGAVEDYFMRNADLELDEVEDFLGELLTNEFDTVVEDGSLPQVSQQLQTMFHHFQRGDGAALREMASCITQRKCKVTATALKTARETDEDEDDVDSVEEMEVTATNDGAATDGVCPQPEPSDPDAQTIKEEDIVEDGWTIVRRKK
Chain of UniProt Q8IZV5 (Q8IZV5 whole entry): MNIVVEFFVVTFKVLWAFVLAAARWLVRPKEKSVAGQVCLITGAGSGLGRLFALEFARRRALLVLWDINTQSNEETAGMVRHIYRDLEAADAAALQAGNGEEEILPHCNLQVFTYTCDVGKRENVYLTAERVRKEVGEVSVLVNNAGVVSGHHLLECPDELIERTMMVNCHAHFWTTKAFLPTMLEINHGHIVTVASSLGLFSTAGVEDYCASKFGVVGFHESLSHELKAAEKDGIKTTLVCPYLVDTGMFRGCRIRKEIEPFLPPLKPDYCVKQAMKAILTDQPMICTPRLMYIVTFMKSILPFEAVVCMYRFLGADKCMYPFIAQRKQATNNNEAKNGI

log2 ratio of iodoacetamide-alkyne labeling, active:
PRPF8 C435 (UniProt Q6P2Q9) 1.24, USP28 C142 (UniProt Q96RU2) 1.47, NAT14 C108 (UniProt Q8WUY8) 1.05, BEND3 C95 (UniProt Q5T5X7) 1.11, MTHFD1L C778 (UniProt Q6UB35) 1.1, FIGNL1 C200 (UniProt Q6PIW4) 1.08, DHX38 C20 (UniProt Q92620) 1.36

log2 ratio of iodoacetamide-alkyne labeling, inactive:
TSR2 C17 (UniProt Q969E8) 0.599, VPS8 C1371 (UniProt Q8N3P4) 0.234, UniProt Q9BPX6_C83 0.582, UniProt Q7Z5K2_C251 0.11, PHF6 C28 (UniProt Q8IWS0) 0.287, MYBBP1A C968 (UniProt Q9BQG0) 0.274, UniProt Q96HE7_C241 0.0793, IPO4 C350 (UniProt Q8TEX9) 0.564, TUBA1C C295 (UniProt Q9BQE3) 0.453, DHX37 C1026 (UniProt Q8IY37) 0.317, WDR19 C1332 (UniProt Q8NEZ3) 0.441, YOD1 C97 (UniProt Q5VVQ6) 0.146, EXOC6 C28 (UniProt Q8TAG9) 0.489, RDH10 C272 (UniProt Q8IZV5) 0.324, KTN1 C1105 (UniProt Q86UP2) 0.28, GSTCD C335 (UniProt Q8NEC7) 0.19
